# Screening data: PubChem BioAssay, National Center for Advancing Translational Sciences (NCATS)
# The full list was thinned out, with hits kept by preference.
# ERK EGF block: EGF-driven ERK pathway inhibition; actives 0.41% (n = 130,000); HEK293-V1b, EGF-stimulated phospho-ERK AlphaScreen; Potency, µM (doses to about 11.5 µM), without a hit: at the highest dose activity change, negative = inhibition, most hits filed as inhibitors; AID 1454;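 further: potency means the concentration at half of the fitted maximal effect; plate controls were stimulated vehicle wells for no effect and unstimulated vehicle basal for full effect; nearly all actives have a fitted effect of over 55% in size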
#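 HEK293 cells stably expressing V1b receptor, serum-reduced (1% FBS) overnight, got compound for 30 min at 37C, then 25 nM EGF for 5 min. Lysate phospho-ERK read by AlphaScreen SureFire; AC50 from Hill fits.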
# ERK pERK EGF: reduces EGF-stimulated ERK phosphorylation in HEK293 cells; HEK293 EGF-stimulated ERK phosphorylation, AlphaScreen; shares compounds with ERK EGF block; Potency, µM (doses to about 57.5 µM), inactives show top-dose activity change, negative = inhibition, actives largely listed as inhibitors; actives 60% (n = 60)
# cRaf kinase inh: ERK pathway inhibitors follow-up: human c-Raf kinase inhibition; c-Raf kinase inhibition, homogeneous biochemical assay; shares compounds with ERK EGF block; 70 tested, under 10 active; activity change, negative = inhibition, % at 76.9 µM
# MEK inh: MEK1 (human) kinase inhibition. homogeneous MEK kinase activity assay, ERK pathway. shares compounds with ERK EGF block. 70 tested, under 10 active. Potency, µM (highest dose often 76.9 µM), inactives show top-dose activity change, negative = inhibition, actives largely listed as inhibitors. AID 1732
# * marks the source's active call; other numbers are inactive results; u = inconclusive; x = not tested or not shown; [ ] = another dose, or the depositor's remark. The call rests on the fitted dose curve; in most records, active means well fitted curve in the direction sought with a large enough effect; inconclusive means small, poorly fitted or top-dose-only effect, or another doubt; inactive means no such curve, though single readings can be large; an effect the other way counts as inactive or inconclusive.
SMILES,ERK EGF block,others
CC(C)c1ccccc1-n1c(SCC(=O)N2CCc3ccccc3C2)nc2ccccc2c1=O,39%,
O=C(O)c1cccc(Nc2cc(Cl)c3nonc3c2[N+](=O)[O-])c1,0%,
Cc1c(C)n(CC(O)CNc2ccccc2)c2ccccc12 (stereo not given),6%,
CCOc1ncnc2c1[nH]c1ccccc12,-9%[57.5 µM],
Cc1ccc2nc(-c3ccccc3)c(-c3ccccc3)nc2c1,-10%,
O=C(O)CN1C(=O)/C(=C/C=C/c2ccccc2)SC1=S,0%,
CCC1OC(=O)C(C)[C@@H](O[C@H]2C[C@@](C)(OC)C(O)C(C)O2)C(C)[C@@H](O[C@@H]2OC(C)CC(N(C)C)C2O)[C@@](C)(O)CC(C)CN(C)C(C)C(O)[C@]1(C)O (stereo not given in full),4%,
COc1ccc(Nc2c(-c3ccc(OC)cc3)nc3cnccn23)cc1,7%,
CN1CC[C@@]2(CCCN(C(=O)c3cccc(F)c3)C2)C1,7%,
CCN(CC)CCn1c(-c2ccccc2)nc2c(NCCO)nc(C)nc21,3%,
COc1ccc(NC(NC(=O)c2cccnc2)C(Cl)(Cl)Cl)cc1 (stereo not given),4%,
COc1ccc(-c2cc(C(=O)NN)[nH]n2)cc1,1%,
CCN(CC)c1ccc(/C=N/NC(=O)OC(C)(C)C)cc1,-6%[57.5 µM],
Nc1ccc(N)c(C(=O)O)c1,-11%[57.5 µM],
Cc1cc(=O)oc2cc(OCC(=O)OCC(=O)NC3CC3)ccc12,1%,
O=C(N/N=C/c1cn(-c2ccccc2)nc1-c1cccnc1)c1cccnc1,-2%,
Cc1cc(C(=O)Nc2ccc(C)c(S(=O)(=O)N3CCOCC3)c2)c(C)o1,-7%,
CC(=O)N1CCC(=NNc2nc3ccccc3s2)CC1,u,ERK pERK EGF=u;cRaf kinase inh=u;MEK inh=-4%
S=C(NC1CCCC1)N1CCN(c2cccc(Cl)c2)CC1,-1%,
COc1ccc(CN2CCC(CO)(Cc3ccccc3)CC2)cc1Cn1cccn1,7%,
C[C@@H]1C=C[C@](Cc2ccccc2)(C(=O)NCCN2CCOCC2)N1C(=O)c1ccccc1,-6%,
Fc1cccc(Nc2ncnc3sc4c(c23)CCC4)c1,3.2µM*,ERK pERK EGF=10µM*;cRaf kinase inh=u;MEK inh=8%
